According to PubChem BioAssay (EPA / NIEHS):
“And” between values parts separate entries of the source, which are not always exact repeats. Identical values can stand only once. Records with an inconclusive call do not appear. The source made the active and inactive calls. The calls were made as follows: active = hit-call score of the fitted dose curve at least 0.9, where 1 is the maximum; inconclusive = response in the unintended direction; inactive = score below 0.9.

What was measured:
[1] = biological target: human Matrix Metalloproteinase-9 (MMP9), MMP9 (gene 4318) (UniProt P14780); assay: NVS_ENZ_hMMP9: NovaScreen (NVS) Enzymatic Assay for human Matrix Metalloproteinase-9 (MMP9) (AID 2283190);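 also: cell-free recombinant MMP9 protease activity read by fluorescent substrate signal; active means inhibition seen as loss of fluorescence signal versus DMSO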
Procedure, shortened: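 Inhibition was scored as loss of fluorescence signal against DMSO controls. The recombinant protease was exposed to chemicals for 1 hour before reading; initial testing used 25 uM in duplicate.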

[2] = biological target: human NIMA (Never In Mitosis Gene A)-Related Kinase 2 (NEK2), NEK2 (gene 4751) (UniProt P51955); assay: NVS_ENZ_hNEK2: NovaScreen (NVS) Enzymatic Assay for human NIMA (Never In Mitosis Gene A)-Related Kinase 2 (NEK2) (AID 2283188)
Procedure, shortened: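 Cell-free NEK2 enzyme activity after 1 h exposure, read by fluorescence with electrophoretic mobility shift separating substrate and product. Primary screen in duplicate at 25 uM; actives then run as concentration series. Loss of signal versus DMSO scored.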

[3] = biological target: human p21 Activated Kinase 4 (PAK4), PAK4 (gene 10298) (UniProt O96013); assay: NVS_ENZ_hPAK4: NovaScreen (NVS) Enzymatic Assay for human p21 Activated Kinase 4 (PAK4) (AID 2283189)
Procedure, shortened: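 Cell-free recombinant human PAK4 activity assay; fluorescent substrate and product separated by electrophoretic mobility shift, read 1 h after dosing. Initially tested in duplicate at 25 uM, relative to DMSO baseline.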

[4] = biological target: cAMP-dependent protein kinase catalytic subunit alpha (Homo sapiens) (UniProt P17612); assay: NVS_ENZ_hPKA: NovaScreen (NVS) Enzymatic Assay for human Protein Kinase A (PKA) (AID 2283192)
Procedure, shortened: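 Recombinant human PKA with specific fluorescent substrate, product separated by electrophoretic mobility shift, read 1 h after dosing. Primary screen at 25 uM in duplicate; actives then run in concentration-response up to 50 uM, activity relative to DMSO.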

[5] = biological target: human Phosphodiesterase 5 (PDE5), PDE5A (gene 8654) (UniProt O76074); assay: NVS_ENZ_hPDE5: NovaScreen (NVS) Enzymatic Assay for human Phosphodiesterase 5 (PDE5) (AID 2283194)
Procedure, shortened: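 Recombinant human PDE5 with specific substrate, read 1 h after dosing by fluorescence with electrophoretic mobility-shift separation of substrate and product. Initial single-concentration duplicate screen at 25 uM, actives followed in concentration series; loss of activity versus DMSO.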

[6] = biological target: human Protein Tyrosine Phosphatase Non-receptor Type 1 (PTPN1), PTPN1 (gene 5770) (UniProt P18031); assay: NVS_ENZ_hPTPN1: NovaScreen (NVS) Enzymatic Assay for human Protein Tyrosine Phosphatase Non-receptor Type 1 (PTPN1) (AID 2283201)
Procedure, shortened: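 Cell-free fluorogenic-substrate activity assay on recombinant enzyme, read 1.33 h after dosing by fluorescence and electrophoretic mobility shift; loss of signal vs DMSO baseline. Primary screen in duplicate at 25 uM, hits then run in concentration-response up to 50 uM.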

[7] = biological target: Tyrosine-protein phosphatase non-receptor type 11 (Homo sapiens) (UniProt Q06124); assay: NVS_ENZ_hPTPN11: NovaScreen (NVS) Enzymatic Assay for human Protein Tyrosine Phosphatase Non-receptor Type 11 (PTPN11) (AID 2283202)
Procedure, shortened: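 Recombinant human PTPN11 activity on a fluorescent substrate, with substrate/product separated by electrophoretic mobility shift; read 0.5 h after dosing, loss of signal vs DMSO. Duplicate 25 uM screen, then concentration-response up to 50 uM.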

[8] = biological target: human Phosphatase and Tensin Homolog (PTEN), PTEN (gene 5728) (UniProt P60484); assay: NVS_ENZ_hPTEN: NovaScreen (NVS) Enzymatic Assay for human Phosphatase and Tensin Homolog (PTEN) (AID 2283203)
Procedure, shortened: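 Cell-free recombinant human PTEN with fluorescent substrate; product separated by electrophoretic mobility shift and read by fluorescence 1 h after dosing. Primary screen in duplicate at 25 uM, actives followed in concentration series versus DMSO.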

[9] = biological target: Tyrosine-protein phosphatase non-receptor type 12 (Homo sapiens) (UniProt Q05209); assay: NVS_ENZ_hPTPN12: NovaScreen (NVS) Enzymatic Assay for human Protein Tyrosine Phosphatase Non-receptor Type 12 (PTPN12) (AID 2283204)
Procedure, shortened: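 Single-concentration duplicates (25 uM) preceded singleton concentration-response up to 50 uM for chemicals passing threshold. Cell-free recombinant PTPN12 activity was read 1.33 h after dosing via fluorescence after mobility-shift separation; loss of signal versus DMSO.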

[10] = biological target: human Protein Tyrosine Phosphatase Non-receptor Type 2 (PTPN2), PTPN2 (gene 5771) (UniProt P17706); assay: NVS_ENZ_hPTPN2: NovaScreen (NVS) Enzymatic Assay for human Protein Tyrosine Phosphatase Non-receptor Type 2 (PTPN2) (AID 2283207)
Procedure, shortened: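 Cell-free recombinant enzyme with fluorescent substrate, product separated by electrophoretic mobility shift; read 1 h after dosing. Primary screen single concentration (25 uM) in duplicate; actives followed in concentration series; loss of signal versus DMSO.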

[11] = biological target: human Protein Tyrosine Phosphatase Non-receptor Type 4 (PTPN4), PTPN4 (gene 5775) (UniProt P29074); assay: NVS_ENZ_hPTPN4: NovaScreen (NVS) Enzymatic Assay for human Protein Tyrosine Phosphatase Non-receptor Type 4 (PTPN4) (AID 2283208)
Procedure, shortened: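 Cell-free assay of PTPN4 expressed in Sf9 cells, using a fluorescent substrate with product separated by mobility shift; read 1.33 h after dosing. Single-point screen at 25 uM, then concentration-response up to 50 uM. Loss of signal relative to DMSO.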

[12] = biological target: human Protein Tyrosine Phosphatase Non-receptor Type 9 (PTPN9), PTPN9 (gene 5780) (UniProt P43378); assay: NVS_ENZ_hPTPN9: NovaScreen (NVS) Enzymatic Assay for human Protein Tyrosine Phosphatase Non-receptor Type 9 (PTPN9) (AID 2283209)
Procedure, shortened: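 Sf9-expressed enzyme in a cell-free assay, fluorescence read 1.33 h after dosing with mobility-shift separation of substrate and product. Tested at 25 uM in duplicate, then up to 50 uM; signal loss versus DMSO.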

[13] = biological target: human Protein Tyrosine Phosphatase Receptor Type B (PTPRB), PTPRB (gene 5787) (UniProt P23467); assay: NVS_ENZ_hPTPRB: NovaScreen (NVS) Enzymatic Assay for human Protein Tyrosine Phosphatase Receptor Type B (PTPRB) (AID 2283211)
Procedure, shortened: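 Recombinant human PTPRB with a fluorescent substrate, product separated by electrophoretic mobility shift; read 1 h after dosing. Primary screen in duplicate at 25 uM; actives then retested in concentration series; loss of signal versus DMSO.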

[14] = biological target: human Phosphodiesterase 4A1 (PDE4A1), PDE4A (gene 5141) (UniProt P27815); assay: NVS_ENZ_hPDE4A1: NovaScreen (NVS) Enzymatic Assay for human Phosphodiesterase 4A1 (PDE4A1) (AID 2283191)
Procedure, shortened: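 Cell-free recombinant human PDE4A1 with fluorescent substrate; product separated by electrophoretic mobility shift, 1 h. Screened at 25 uM, then up to 50 uM in concentration-response; loss of signal fitted against DMSO.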

[15] = biological target: human Phosphodiesterase 10 (PDE10), PDE10A (gene 10846) (UniProt Q9Y233); assay: NVS_ENZ_hPDE10: NovaScreen (NVS) Enzymatic Assay for human Phosphodiesterase 10 (PDE10) (AID 2283195)
Procedure, shortened: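 Recombinant human PDE10 with fluorescent substrate, 1 h, product separated by electrophoretic mobility shift. Loss of enzyme activity fitted against DMSO; initial screen 25 uM in duplicate, actives run to 50 uM maximum.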

[16] = biological target: human Protein Phosphatase, Mg2+/Mn2+ Dependent 1A (PPM1A), PPM1A (gene 5494) (UniProt P35813); assay: NVS_ENZ_hPPM1A: NovaScreen (NVS) Enzymatic Assay for human Protein Phosphatase, Mg2+/Mn2+ Dependent 1A (PPM1A) (AID 2283198)
Procedure, shortened: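 Cell-free recombinant PPM1A phosphatase assay with fluorescent substrate, read 1 h after dosing by electrophoretic mobility shift. Chemicals screened in duplicate at 25 uM, then in concentration-response up to 50 uM; loss of activity versus DMSO.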

[17] = biological target: Tyrosine-protein phosphatase non-receptor type 13 (Homo sapiens) (UniProt Q12923); assay: NVS_ENZ_hPTPN13: NovaScreen (NVS) Enzymatic Assay for human Protein Tyrosine Phosphatase Non-receptor Type 13 (PTPN13) (AID 2283205)
Procedure, shortened: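 Cell-free assay of recombinant human PTPN13 with a fluorescent substrate, product separated by electrophoretic mobility shift and read 0.5 h after dosing. Primary screen at 25 uM in duplicate, then concentration-response up to 50 uM. Loss of signal fitted against DMSO.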

[18] = biological target: Tyrosine-protein phosphatase non-receptor type 14 (Homo sapiens) (UniProt Q15678); assay: NVS_ENZ_hPTPN14: NovaScreen (NVS) Enzymatic Assay for human Protein Tyrosine Phosphatase Non-receptor Type 14 (PTPN14) (AID 2283206)
Procedure, shortened: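 Cell-free recombinant human PTPN14 with fluorescent substrate, read 0.5 h after dosing by fluorescence and electrophoretic mobility shift separating substrate from product. Primary screen at 25 uM in duplicate; hits run to 50 uM maximum; loss of signal versus DMSO.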

[19] = biological target: Serine/threonine-protein phosphatase PP1-alpha catalytic subunit (Homo sapiens) (UniProt P62136); assay: NVS_ENZ_hPPP1CA: NovaScreen (NVS) Enzymatic Assay for human Protein Phosphatase 1 Aatalytic subunit Alpha (PPP1CA) (AID 2283200)
Procedure, shortened: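 Recombinant enzyme activity read by fluorescence with electrophoretic mobility shift separating substrate from product, 1.33 h after dosing; loss of signal vs DMSO baseline. Primary screen in duplicate at 25 uM; actives retested in concentration-response up to 50 uM.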

Measured: AC50

Chain of Tyrosine-protein phosphatase non-receptor type 11 (Homo sapiens) (Q06124 whole entry, looked up): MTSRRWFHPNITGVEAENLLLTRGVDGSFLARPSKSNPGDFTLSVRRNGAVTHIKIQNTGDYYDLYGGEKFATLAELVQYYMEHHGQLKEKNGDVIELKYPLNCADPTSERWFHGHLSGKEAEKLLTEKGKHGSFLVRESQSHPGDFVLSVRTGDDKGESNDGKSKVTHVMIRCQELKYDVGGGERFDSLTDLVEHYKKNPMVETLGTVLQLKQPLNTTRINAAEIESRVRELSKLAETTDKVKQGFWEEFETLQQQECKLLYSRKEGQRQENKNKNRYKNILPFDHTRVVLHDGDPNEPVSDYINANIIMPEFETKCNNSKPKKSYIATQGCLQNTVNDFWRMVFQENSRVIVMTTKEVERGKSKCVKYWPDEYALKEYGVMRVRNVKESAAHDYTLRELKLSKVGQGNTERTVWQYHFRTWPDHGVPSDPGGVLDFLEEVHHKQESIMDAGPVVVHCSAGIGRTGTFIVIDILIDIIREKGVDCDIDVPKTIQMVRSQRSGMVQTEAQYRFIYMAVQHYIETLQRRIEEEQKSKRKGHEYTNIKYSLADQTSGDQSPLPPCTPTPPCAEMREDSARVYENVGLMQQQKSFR
Chain of human Protein Tyrosine Phosphatase Receptor Type B (PTPRB), PTPRB (gene 5787) (P23467 whole entry, looked up): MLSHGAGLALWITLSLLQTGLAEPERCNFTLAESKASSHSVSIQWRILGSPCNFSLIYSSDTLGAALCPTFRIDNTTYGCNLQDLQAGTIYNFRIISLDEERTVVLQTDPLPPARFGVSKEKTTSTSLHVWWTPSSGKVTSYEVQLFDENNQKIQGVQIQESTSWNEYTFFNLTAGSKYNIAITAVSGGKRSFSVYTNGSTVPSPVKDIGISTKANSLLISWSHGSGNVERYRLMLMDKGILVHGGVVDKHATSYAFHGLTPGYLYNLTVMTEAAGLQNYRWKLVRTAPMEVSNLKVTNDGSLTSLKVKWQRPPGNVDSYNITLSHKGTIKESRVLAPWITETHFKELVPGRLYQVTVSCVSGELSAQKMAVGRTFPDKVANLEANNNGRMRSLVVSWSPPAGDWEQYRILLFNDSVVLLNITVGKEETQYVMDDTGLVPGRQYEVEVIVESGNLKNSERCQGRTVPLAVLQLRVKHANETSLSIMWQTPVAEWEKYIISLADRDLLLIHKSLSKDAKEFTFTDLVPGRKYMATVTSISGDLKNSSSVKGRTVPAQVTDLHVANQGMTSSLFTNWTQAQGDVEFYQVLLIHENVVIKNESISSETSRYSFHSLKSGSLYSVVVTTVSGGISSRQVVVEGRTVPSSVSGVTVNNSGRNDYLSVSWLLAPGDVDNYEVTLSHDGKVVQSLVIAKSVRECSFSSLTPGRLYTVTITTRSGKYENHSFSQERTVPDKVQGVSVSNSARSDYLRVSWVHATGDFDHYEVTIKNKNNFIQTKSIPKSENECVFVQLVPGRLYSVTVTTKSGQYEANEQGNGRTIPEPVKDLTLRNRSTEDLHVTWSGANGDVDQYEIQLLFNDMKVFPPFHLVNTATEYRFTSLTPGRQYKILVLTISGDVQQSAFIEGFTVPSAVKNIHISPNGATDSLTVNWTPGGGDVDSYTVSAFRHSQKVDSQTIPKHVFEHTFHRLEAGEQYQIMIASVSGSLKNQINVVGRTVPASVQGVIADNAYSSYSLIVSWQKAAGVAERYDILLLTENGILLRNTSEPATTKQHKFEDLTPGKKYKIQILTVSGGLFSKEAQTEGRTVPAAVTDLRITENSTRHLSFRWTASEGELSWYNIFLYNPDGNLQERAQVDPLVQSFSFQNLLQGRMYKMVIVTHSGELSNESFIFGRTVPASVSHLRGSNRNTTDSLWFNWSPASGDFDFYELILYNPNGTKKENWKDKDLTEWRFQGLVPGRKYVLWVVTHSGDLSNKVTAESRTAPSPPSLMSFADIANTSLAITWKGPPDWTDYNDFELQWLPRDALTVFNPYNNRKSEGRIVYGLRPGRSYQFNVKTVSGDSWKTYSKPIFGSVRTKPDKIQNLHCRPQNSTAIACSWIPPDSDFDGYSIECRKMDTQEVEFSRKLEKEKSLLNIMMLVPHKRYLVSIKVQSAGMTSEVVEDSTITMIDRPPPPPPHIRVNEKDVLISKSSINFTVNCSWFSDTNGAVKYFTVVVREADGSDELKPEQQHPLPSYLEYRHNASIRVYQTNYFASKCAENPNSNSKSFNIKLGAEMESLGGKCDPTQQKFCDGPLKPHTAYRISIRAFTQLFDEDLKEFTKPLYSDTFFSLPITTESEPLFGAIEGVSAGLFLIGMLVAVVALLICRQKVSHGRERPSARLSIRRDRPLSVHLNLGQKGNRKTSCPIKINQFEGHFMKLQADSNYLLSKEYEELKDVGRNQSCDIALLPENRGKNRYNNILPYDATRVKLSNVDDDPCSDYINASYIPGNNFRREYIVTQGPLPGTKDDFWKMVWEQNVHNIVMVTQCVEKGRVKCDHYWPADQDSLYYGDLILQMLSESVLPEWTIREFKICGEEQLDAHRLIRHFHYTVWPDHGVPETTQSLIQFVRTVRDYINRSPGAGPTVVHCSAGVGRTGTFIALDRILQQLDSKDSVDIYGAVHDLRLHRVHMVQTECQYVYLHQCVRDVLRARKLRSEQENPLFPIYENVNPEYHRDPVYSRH
Chain of human NIMA (Never In Mitosis Gene A)-Related Kinase 2 (NEK2), NEK2 (gene 4751) (P51955 whole entry, looked up): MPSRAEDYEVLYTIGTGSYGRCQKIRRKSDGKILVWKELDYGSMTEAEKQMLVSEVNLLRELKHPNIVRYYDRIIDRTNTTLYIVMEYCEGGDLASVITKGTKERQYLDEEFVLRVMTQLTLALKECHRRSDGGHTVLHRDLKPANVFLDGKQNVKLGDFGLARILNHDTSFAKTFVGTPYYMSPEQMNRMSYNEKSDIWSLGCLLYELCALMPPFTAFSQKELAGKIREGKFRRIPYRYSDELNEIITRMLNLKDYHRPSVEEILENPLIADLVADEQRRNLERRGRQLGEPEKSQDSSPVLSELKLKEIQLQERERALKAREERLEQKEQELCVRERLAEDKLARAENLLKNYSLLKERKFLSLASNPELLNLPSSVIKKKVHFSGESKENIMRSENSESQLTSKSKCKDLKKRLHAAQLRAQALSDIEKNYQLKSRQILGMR
Chain of human Protein Tyrosine Phosphatase Non-receptor Type 1 (PTPN1), PTPN1 (gene 5770) (P18031 whole entry, looked up): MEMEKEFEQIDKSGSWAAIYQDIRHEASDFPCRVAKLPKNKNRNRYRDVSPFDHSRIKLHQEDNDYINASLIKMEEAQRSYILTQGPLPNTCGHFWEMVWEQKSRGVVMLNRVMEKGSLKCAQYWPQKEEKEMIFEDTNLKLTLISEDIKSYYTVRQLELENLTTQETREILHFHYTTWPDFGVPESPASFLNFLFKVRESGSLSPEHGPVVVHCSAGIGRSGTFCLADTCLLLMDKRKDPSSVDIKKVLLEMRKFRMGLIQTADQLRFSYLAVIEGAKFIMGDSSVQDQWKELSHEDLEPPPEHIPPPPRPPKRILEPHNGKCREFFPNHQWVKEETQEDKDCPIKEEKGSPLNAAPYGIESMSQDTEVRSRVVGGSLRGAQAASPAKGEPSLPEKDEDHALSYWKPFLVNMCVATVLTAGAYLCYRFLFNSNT
Chain of human p21 Activated Kinase 4 (PAK4), PAK4 (gene 10298) (O96013 whole entry, looked up): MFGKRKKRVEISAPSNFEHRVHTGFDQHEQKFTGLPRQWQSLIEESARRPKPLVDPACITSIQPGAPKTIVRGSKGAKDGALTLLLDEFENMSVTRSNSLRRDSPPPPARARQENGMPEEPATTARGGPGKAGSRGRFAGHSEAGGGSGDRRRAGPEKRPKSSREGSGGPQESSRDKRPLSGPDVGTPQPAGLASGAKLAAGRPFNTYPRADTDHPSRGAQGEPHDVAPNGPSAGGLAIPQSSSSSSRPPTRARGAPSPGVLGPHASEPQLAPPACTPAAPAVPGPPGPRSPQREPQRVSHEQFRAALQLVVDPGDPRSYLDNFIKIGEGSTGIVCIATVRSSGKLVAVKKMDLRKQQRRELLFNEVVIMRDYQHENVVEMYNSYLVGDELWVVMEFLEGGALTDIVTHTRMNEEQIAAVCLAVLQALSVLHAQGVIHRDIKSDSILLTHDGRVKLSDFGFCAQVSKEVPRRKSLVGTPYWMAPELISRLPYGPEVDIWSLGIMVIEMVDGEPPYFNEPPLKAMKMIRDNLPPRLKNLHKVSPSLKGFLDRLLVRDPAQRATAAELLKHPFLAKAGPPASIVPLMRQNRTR
Chain of Tyrosine-protein phosphatase non-receptor type 12 (Homo sapiens) (Q05209 whole entry, looked up): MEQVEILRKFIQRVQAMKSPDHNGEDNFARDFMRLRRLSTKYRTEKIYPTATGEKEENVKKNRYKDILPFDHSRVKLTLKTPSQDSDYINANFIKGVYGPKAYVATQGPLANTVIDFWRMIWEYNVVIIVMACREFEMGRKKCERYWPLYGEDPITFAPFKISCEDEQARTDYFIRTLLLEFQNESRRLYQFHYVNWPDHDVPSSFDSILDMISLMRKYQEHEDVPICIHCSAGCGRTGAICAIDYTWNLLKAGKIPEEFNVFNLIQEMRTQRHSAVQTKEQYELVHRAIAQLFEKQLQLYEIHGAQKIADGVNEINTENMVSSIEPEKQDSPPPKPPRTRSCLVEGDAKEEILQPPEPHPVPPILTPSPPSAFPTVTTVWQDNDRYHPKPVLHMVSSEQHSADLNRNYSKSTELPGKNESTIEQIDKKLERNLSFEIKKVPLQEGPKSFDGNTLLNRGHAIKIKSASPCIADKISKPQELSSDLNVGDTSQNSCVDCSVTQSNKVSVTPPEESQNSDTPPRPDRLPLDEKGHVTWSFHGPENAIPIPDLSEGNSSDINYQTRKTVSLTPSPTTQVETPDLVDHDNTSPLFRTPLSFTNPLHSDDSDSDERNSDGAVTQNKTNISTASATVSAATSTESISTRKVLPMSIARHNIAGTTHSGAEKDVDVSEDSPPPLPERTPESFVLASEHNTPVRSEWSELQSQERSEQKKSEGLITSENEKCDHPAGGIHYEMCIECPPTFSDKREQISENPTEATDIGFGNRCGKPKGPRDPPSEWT

C[N+](C)(C)Cc1ccccc1
active: [1] 8.55 µM and 5.15 µM

CCOC(=O)CCN(SN(C)C(=O)Oc1cccc2c1OC(C)(C)C2)C(C)C
active: [1] 3.66 µM

N#Cc1cccnc1
active: [5] 40.8 µM
not listed: [1] | [14] | [15] | [16] | [17] | [18] | [19]
inactive: all other assays above

O=C(N[C@H]1CN2CCC1CC2)c1ccc2c(c1)OCCO2
inactive: [3] | [14] | [4] | [15] | [16]

C#CCOC(=O)/C=C(C)/C=C/CC(C)CCCC(C)C (stereo unspecified)
active: [1] 7.1 µM

CCOP(=O)(OCC)OC(=CCl)c1ccc(Cl)cc1Cl
active: [1] 22.8 µM

Oc1c(Br)cc(Br)cc1Br
inactive: [1]

CC(C)(C)c1cc([N+](=O)[O-])cc(C(C)(C)C)c1O
active: [1] 1.64 µM

CCCCN(CCCC)C(=S)[S-].CCCCN(CCCC)C(=S)[S-].[Ni+2]
active: [1] 12.5 µM

CC(C)O.CC(C)O.OCCN(CCO)CCO.OCCN(CCO)CCO.[Ti]
active: [2] 17.5 µM | [3] 0.00229 µM | [4] 0.00229 µM | [6] 0.00438 µM | [7] 13.6 µM | [8] 0.493 µM | [9] 0.00439 µM | [17] 3.51 µM | [18] 0.00229 µM | [10] 0.00229 µM | [13] 0.00229 µM

CCCCCCCCCCCCc1cccc(S(=O)(=O)O)c1
active: [2] 12.2 µM | [4] 29.9 µM | [5] 14.7 µM | [19] 35.3 µM | [6] 14.8 µM | [7] 22.5 µM | [8] 12.9 µM | [9] 12.8 µM | [17] 22.7 µM | [12] 5.53 µM | [13] 19.2 µM
